Laboratory results from PubChem BioAssay.
Activity calls are given as the source filed them.

Columns and labels:
[1] = small molecules captured by biotinylated probe aFSTL3 – biochemical, small-molecule microarray, fluorescence 635/667, stem cell growth factor project, primary screen (AID 1064); details: higher = more signal;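 note: measures binding of the biotinylated anti-FSTL3 antibody to printed compounds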
[2] = binders from COS7 lysate, DM2A8 probe, primary screen, torsin A project, cell lysate, small-molecule microarray, fluorescence 635/667 (AID 1065); details: higher = more signal, COS7 lysate expressing mutant human TOR1A
[3] = small molecules captured by biotinylated probe aFGF2 – biochemical, small-molecule microarray, fluorescence 635/667, stem cell growth factor project, primary screen (AID 1067); details: higher = more signal;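 note: measures binding of biotinylated aFGF2 protein to printed compounds on slides; z-score merges feature fluorescence and signal-to-noise across triplicate slides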
[4] = small molecules captured by biotinylated probe aFGF10 – biochemical, small-molecule microarray, fluorescence 635/667, stem cell growth factor project, primary screen (AID 1071); details: higher = more signal;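 note: score merges 667 nm spot intensity and signal to noise from triplicate slides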
[5] = target: Neurogenic locus notch homolog protein 2 (Homo sapiens) (UniProt Q04721); assay: small molecules binding Notch2 protein – biochemical, small-molecule microarray, 635 nm fluorescence, stem cell growth factors, primary screen (AID 1073); details: higher = more signal
[6] = target: Pro-neuregulin-1, membrane-bound isoform (Homo sapiens) (UniProt Q02297); assay: small molecules binding neuregulin-1 protein – biochemical, small-molecule microarray, fluorescence 635/667, psychiatric disease protein project, primary screen (AID 1075); details: NRG1 binding, 635 nm fluorescence, higher = more signal;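 note: score combines 667 nm spot fluorescence with signal to noise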
[7] = system: Neuregulin-1 EGF-like domain; assay: small molecules binding NRG1 EGF domain – biochemical, small-molecule microarray, 635 nm fluorescence, primary screen (AID 1081); details: higher = more signal;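 note: binding of the protein to compounds printed on small-molecule microarray slides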
[8] = FRG1 expression reporter modulators in myotubes – cell-based, C2C12 myotubes, firefly/Renilla luciferase, luminescence, FRG1 inhibition for FSHD, primary screen (AID 1084); details: FRG1 promoter luciferase, higher = more signal, called active from +8 up or from −8 down
[9] = small molecules captured by biotinylated probe aFST – biochemical, small-molecule microarray, fluorescence 635/667, stem cell growth factor project, primary screen (AID 1086); details: higher = more signal;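 note: score merges 667 nm fluorescence with signal-to-noise of each printed compound spot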
[10] = binders of probe aHhip on microarray, primary screen, stem cell growth factor project, biochemical, small-molecule microarray, fluorescence 635/667 (AID 1087); details: higher = more signal;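 note: score merges spot fluorescence at 667nm with spot signal to noise ratio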
[11] = system: PRMT1 (protein arginine N-methyltransferase 1); assay: small molecules binding arginine methyltransferase PRMT1 – biochemical, small-molecule microarray, 635 nm fluorescence, primary screen (AID 1088); details: higher = more signal;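 note: binding of Prmt1 protein to compounds spotted on small-molecule microarray slides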
[12] = growth effects on S. cerevisiae YJM789 – YJM789 clinical isolate, OD600, 24 h, basal, primary screen (AID 1089); details: higher = more signal, called active from +8 up or from −8 down;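 note: growth of clinical yeast isolate S. cerevisiae YJM 789 seeded 1000 cells per well; test concentration not given here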
[13] = S. pombe growth modifiers, basal conditions – strain 972, OD600, 24 h, no modulator, primary screen (AID 1090);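 note: basal condition with compound alone and no growth modifier present; test concentration not given here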; details: S. pombe 972 growth, higher = more signal, called active from +8 up or from −8 down
[14] = budding yeast growth modifiers under rapamycin – strain BY4716, OD600, 96 h, primary screen (AID 1091); note: test concentration not given here; details: S. cerevisiae BY4716 + rapamycin, higher = more signal, called active from +8 up or from −8 down
[15] = target: Torsin-1A-interacting protein 2 (Homo sapiens) (UniProt Q8NFQ8); assay: small molecules binding lysate-expressed LULL1 – cell lysate, human LULL1 lysate, 635/667 nm fluorescence, primary screen (AID 1092); details: small-molecule microarray, hLULL1 lysate binding, 635 nm fluorescence; higher = more signal;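 note: probe is lysate of COS7 cells overexpressing human LULL1; score merges per-feature 667 nm fluorescence with signal-to-noise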
[16] = optical density change of DRC41 E. coli – strain DRC41, OD650, 24 h, E. coli filamentation project, primary screen (AID 1093);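 note: MC1000 strain lacking acrAB efflux and sulA so SOS filamentation is blocked; test concentration not given here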; details: E. coli DRC41 growth, higher = more signal, called active from +8 up or from −8 down
[17] = probe aLefty2 binding to arrayed compounds – biochemical, biotinylated probe, 635/667 nm fluorescence, primary screen (AID 1094); details: small-molecule microarray, higher = more signal;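 note: score merges spot fluorescence near 667 nm with spot signal-to-noise ratio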
[18] = system: Noggin (protein binding on small-molecule microarray); assay: small molecules binding Noggin protein – biochemical, 635/667 nm fluorescence, primary screen (AID 1095); details: 635 nm fluorescence, higher = more signal;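 note: score merges 667 nm feature fluorescence with signal to noise over triplicate slides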
[19] = target: Neurogenic locus notch homolog protein 3 (Homo sapiens) (UniProt Q9UM47); assay: small molecules binding NOTCH3 protein – biochemical, 635/667 nm fluorescence, primary screen (AID 1096); details: small-molecule microarray, 635 nm fluorescence, higher = more signal
[20] = probe aEGFR binding to arrayed compounds – biochemical, biotinylated probe, 635/667 nm fluorescence, primary screen (AID 1097); details: small-molecule microarray, higher = more signal;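 note: probe is a biotinylated anti-EGFR antibody binding compounds printed on slides; score combines fluorescence near 667 nm and signal to noise of each spot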

Sequence of Neurogenic locus notch homolog protein 2 (Homo sapiens) (Q04721 whole entry, looked up, canonical isoform): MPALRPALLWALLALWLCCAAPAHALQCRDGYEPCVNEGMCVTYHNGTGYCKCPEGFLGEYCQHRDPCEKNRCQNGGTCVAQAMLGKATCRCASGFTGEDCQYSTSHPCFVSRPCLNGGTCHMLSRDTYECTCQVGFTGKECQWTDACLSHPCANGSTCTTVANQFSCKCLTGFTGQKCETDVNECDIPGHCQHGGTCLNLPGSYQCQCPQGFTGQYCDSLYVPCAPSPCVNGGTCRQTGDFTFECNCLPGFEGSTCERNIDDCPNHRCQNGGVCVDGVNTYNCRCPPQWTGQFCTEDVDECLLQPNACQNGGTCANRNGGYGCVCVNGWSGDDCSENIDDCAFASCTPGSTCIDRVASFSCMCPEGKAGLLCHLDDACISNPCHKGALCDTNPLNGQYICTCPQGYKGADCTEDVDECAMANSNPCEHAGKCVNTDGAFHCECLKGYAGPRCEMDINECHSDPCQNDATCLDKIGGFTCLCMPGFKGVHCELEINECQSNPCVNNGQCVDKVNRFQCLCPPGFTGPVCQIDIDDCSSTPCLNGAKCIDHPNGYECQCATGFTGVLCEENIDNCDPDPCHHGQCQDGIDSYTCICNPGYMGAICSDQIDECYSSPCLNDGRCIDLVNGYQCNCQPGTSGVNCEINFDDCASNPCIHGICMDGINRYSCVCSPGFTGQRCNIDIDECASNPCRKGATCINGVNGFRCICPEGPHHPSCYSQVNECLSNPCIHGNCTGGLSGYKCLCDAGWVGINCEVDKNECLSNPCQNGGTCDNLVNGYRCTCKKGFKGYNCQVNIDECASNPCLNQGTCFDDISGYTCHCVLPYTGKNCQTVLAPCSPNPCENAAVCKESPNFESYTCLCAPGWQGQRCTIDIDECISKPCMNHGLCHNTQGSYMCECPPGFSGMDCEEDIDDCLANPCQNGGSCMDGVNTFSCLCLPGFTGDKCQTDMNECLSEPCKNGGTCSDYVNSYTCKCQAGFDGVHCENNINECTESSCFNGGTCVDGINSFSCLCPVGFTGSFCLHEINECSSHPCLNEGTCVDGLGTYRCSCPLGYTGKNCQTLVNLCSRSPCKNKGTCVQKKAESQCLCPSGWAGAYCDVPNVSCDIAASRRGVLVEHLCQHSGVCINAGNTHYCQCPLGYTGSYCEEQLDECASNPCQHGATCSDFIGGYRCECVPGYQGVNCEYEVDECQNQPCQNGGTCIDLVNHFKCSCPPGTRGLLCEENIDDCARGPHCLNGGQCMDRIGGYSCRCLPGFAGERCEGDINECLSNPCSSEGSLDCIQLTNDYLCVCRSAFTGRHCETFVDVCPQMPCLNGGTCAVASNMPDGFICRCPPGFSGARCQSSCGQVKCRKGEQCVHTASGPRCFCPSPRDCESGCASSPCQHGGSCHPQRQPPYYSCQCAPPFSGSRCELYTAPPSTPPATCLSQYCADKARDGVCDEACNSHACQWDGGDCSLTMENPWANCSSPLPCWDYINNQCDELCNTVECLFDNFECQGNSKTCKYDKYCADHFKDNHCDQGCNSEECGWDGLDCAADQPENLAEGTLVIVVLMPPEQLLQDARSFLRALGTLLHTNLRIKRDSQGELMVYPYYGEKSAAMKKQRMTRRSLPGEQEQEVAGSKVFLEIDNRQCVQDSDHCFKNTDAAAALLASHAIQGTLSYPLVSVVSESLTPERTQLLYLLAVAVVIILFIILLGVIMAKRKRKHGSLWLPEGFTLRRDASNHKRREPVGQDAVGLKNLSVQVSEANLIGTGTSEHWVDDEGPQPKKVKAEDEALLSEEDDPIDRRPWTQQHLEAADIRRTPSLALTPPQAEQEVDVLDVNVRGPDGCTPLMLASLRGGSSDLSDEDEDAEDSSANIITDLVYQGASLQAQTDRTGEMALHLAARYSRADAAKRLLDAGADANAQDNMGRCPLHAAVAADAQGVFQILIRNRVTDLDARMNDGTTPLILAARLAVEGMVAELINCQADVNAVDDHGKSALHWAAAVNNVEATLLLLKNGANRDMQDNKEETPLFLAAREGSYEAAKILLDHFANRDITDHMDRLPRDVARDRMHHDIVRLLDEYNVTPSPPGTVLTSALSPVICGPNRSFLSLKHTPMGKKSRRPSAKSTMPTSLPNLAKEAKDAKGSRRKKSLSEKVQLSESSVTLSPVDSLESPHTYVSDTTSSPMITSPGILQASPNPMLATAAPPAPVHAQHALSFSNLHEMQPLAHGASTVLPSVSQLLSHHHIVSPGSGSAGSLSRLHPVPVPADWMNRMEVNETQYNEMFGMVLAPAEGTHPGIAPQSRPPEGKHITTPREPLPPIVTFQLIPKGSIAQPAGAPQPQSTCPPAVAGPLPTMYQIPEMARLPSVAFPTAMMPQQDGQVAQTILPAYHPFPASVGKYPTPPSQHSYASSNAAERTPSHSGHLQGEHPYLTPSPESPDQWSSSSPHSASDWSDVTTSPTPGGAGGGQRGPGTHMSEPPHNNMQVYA
Sequence of Pro-neuregulin-1, membrane-bound isoform (Homo sapiens) (Q02297 whole entry, looked up, the tested form may be a part, canonical isoform): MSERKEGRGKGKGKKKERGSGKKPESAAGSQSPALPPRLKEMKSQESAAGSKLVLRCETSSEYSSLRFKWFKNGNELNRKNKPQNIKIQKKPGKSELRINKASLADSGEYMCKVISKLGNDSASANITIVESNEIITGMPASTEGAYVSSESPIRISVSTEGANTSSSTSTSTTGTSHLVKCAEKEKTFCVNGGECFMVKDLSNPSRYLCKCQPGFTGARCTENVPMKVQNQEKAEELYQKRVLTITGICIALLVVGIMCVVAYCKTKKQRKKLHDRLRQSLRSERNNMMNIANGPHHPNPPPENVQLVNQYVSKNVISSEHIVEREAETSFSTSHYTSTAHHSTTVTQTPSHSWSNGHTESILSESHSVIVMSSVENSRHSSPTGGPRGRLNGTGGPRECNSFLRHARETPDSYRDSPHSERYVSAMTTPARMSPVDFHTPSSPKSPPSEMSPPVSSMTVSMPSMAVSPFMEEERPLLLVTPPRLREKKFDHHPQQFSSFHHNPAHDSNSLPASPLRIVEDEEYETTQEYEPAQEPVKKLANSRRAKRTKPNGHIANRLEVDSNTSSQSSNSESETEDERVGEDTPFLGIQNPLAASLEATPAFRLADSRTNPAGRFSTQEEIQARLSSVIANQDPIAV
Sequence of Torsin-1A-interacting protein 2 (Homo sapiens) (Q8NFQ8 whole entry, looked up): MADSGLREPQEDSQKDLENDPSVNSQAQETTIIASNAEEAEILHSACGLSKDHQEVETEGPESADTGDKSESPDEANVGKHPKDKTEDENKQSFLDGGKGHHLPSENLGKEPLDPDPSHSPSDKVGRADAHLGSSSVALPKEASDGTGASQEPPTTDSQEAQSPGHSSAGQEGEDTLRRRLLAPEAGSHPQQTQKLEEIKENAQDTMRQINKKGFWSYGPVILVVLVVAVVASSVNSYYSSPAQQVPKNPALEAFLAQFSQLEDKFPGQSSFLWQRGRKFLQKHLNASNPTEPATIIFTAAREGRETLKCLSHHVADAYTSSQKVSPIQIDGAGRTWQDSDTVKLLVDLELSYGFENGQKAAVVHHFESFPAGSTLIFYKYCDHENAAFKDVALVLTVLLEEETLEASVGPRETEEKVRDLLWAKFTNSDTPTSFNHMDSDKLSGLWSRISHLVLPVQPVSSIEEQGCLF

Structure (SMILES) | composite z-score [1] | composite z-score [2] | composite z-score [3] | composite z-score [4] | composite z-score [5] | composite z-score [6] | composite z-score [7] | z-score [8] | composite z-score [9] | composite z-score [10] | composite z-score [11] | z-score [12] | z-score [13] | z-score [14] | composite z-score [15] | z-score [16] | composite z-score [17] | composite z-score [18] | composite z-score [19] | composite z-score [20]
CC(CO)N1C(=O)[C@@H]2[C@H]3C(=O)OCC=C[C@H]3OC23C=CCN(C(C)(C)C)C(=O)[C@@H]13 (stereo not given in full) | -0.279 | 0.261 | -0.128 | 0.337 | -0.175 | -0.305 | 1.51 | 1.76 (inactive) | -0.415 | -0.0618 | -0.507 | -0.0994 (inactive) | -0.0932 (inactive) | -0.422 (inactive) | -1.25 | -0.607 (inactive) | -0.103 | -0.429 | -0.0056 | -0.0656
C[N+](C)(C)CCCCCCNC(=O)[C@H]1C[C@H]2C(=O)NCC(=O)N2[C@H]1c1ccc(O)cc1 | -0.411 | 0.71 | -0.0973 | 0.776 | 0.0422 | 1.52 | 1.17 | 4.03 (inactive) | 0.358 | -0.744 | 1.46 | -0.374 (inactive) | 0.332 (inactive) | -0.489 (inactive) | 2.88 | 0.376 (inactive) | -0.413 | 1.6 | 1.05 | -0.12
C=C(COC)/C(=C/C[C@H](OC(=O)c1ccncc1)c1ccccc1OCCO)c1cnc2ccccc2c1 | -0.776 | 0.171 | -0.0524 | 1.18 | 1.34 | 1.47 | 1.24 | 1.01 (inactive) | 1.07 | -0.242 | 1.54 | -1.77 (inactive) | -0.997 (inactive) | -0.252 (inactive) | 2.94 | 0.395 (inactive) | -0.345 | 1.44 | 1.02 | 0.0024
COC(=O)[C@@]1(Cc2ccccc2)[C@@H]2C(=CC(=O)[C@H]2CC(=O)C(=O)N(C)C)CN1C(=O)c1ccccc1 | 0.152 | -0.0069 | 0.305 | 1.21 | 1.39 | 1.98 | 1.32 | -1.26 (inactive) | 0.962 | 0.113 | 0.777 | -1.06 (inactive) | 0.378 (inactive) | -0.251 (inactive) | 3.22 | 0.844 (inactive) | 0.262 | -0.434 | 1.06 | 0.156
